Source: PubChem BioAssay
Y pestis TopoI = Yersinia pestis topoisomerase I inhibitors, primary screen, biochemical, cleavage product accumulation, plate reader, single point; DNA topoisomerase I (Yersinia pestis CO92); Y. pestis Topo-I cleavage product accumulation; activity, % at 10 µM; 360,000 compounds, 0.064% hits; AID 504884, 2011; in the data active = activity above about 50%, passing the limit was not always enough
Mtb FBA inh = Mtb FBA enzyme inhibitors, primary screen, biochemical, fluorescence, strain H37Rv; purified M. tuberculosis FBA, fluorescence read-out; AID 588726, 2011; Fructose-bisphosphate aldolase (Mycobacterium tuberculosis (strain ATCC 25618 / H37Rv)), …; 360,000 compounds, 2.3% hits; inhibition, % at 1 µM; in the data active = inhibition above about 27%;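 note: 0% = vehicle and 100% = reference inhibitor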
Target sequence (P9WQA3 whole entry, looked up): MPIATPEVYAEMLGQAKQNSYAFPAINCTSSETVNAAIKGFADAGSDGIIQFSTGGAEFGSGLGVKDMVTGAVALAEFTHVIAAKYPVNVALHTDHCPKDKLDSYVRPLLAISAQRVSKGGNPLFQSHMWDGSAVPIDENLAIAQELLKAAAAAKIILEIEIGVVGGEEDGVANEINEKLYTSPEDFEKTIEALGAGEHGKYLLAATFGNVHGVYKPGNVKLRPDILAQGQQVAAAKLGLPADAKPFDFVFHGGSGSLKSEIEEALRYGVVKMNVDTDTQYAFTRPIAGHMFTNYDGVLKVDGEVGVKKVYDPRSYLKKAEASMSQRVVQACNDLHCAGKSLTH
GDH-TPI counter = GDH-TPI coupling enzyme inhibitors, primary screen, artefact control for M. tuberculosis FBA inhibitor project, biochemical, absorbance, full deck; GDH-TPI coupled enzyme counterscreen, NADH absorbance; inhibition, % at 4.8 µM; 360,000 compounds, 1.2% hits; AID 588335, 2011; in the data active = inhibition above about 30%;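 note: 0% = DMSO wells and 100% = wells lacking the enzyme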
Mtb hypoxia rep = PubChem AID 1159583; M. tuberculosis hypoxia-regulated fluorescent reporter, fluorescence; fluorescence inhibition, % (no concentration beside the values); 300,000 compounds, 0.1% hits; in the data active = fluorescence inhibition mostly above about 23%, no sharp cut-off; inactive = mostly below about 17%
PrP 5UTR inh = inhibition of PrP 5' UTR reporter expression; cell-based PrP 5' UTR mRNA reporter, plate reader; inhibition, % (test concentration not listed); 340,000 compounds, 0.35% hits; in the data active = inhibition above about 52%; note: 0 = median of the neutral control wells
PrPC TRFRET = inhibitors of human cell surface prion protein PrPC, primary screen, cell-based, TR-FRET; Major prion protein (Homo sapiens), P04156; TR-FRET read-out; inhibition, % at 13.8 µM; 370,000 compounds, 0.43% hits; AID 720596, 2013; in the data active = inhibition above about 24%; note: 0% = median of the test wells and 100% = reference compound wells
* = called active by the depositor; · = no result given; + = active, no number. A selection: hits, their analogues and other compounds. The true share with any hit is near 3.8%.

SMILES | Y pestis TopoI | Mtb FBA inh | GDH-TPI counter | Mtb hypoxia rep | PrP 5UTR inh | PrPC TRFRET
N#Cc1nc(-c2ccco2)oc1NCCN1CCOCC1 | 1 | 26 | 7 | 5 | -21 | 0
COc1ccc(C=NNC(=S)NN=Cc2ccc(OC)c(OC)c2)cc1OC | -6 | -1 | 64* | 20 | -17 | -8
COc1ccc(-n2c(C)cc(C=NNc3nc(N4CCOCC4)nc(N4CCOCC4)n3)c2C)cc1 | · | · | · | 0 | · | ·
Cc1ccc(S(=O)(=O)CCC(=O)c2ccc(O)cc2O)cc1 | 1 | -1 | 43* | 2 | -12 | -8
Cc1cc(C)c(NC(=O)C2CCCN(S(=O)(=O)c3c(C)noc3/C=C/N(C)C)C2)c(C)c1 (stereo not drawn) | 21 | -2 | 34* | 4 | -6 | -5
Cc1cccc(C(=O)NNC2=CC(=O)CC(C)(C)C2)c1O | 8 | 5 | 37* | 4 | -31 | 4
COc1cnc(-c2ccccn2)nc1NC(C)C | -11 | 46* | 1 | 18 | 5 | 22
O=C(NC(Cc1ccc(O)cc1)C(=O)O)c1cccnc1 (stereo not drawn) | · | · | · | 10 | · | ·
Cc1cc(Br)c(OCc2ccc(C(=O)NN=Cc3ccc[nH]3)cc2)c(Br)c1 | · | · | · | 4 | · | ·
O=C(NC(=S)/C(=C1\CCCCCN1)[N+](=O)[O-])c1ccccc1 | -9 | -1 | 21 | 8 | 59* | ·
COc1cccc(/C=C/C(=O)NCc2ccc(S(N)(=O)=O)cc2)c1 | 3 | 28* | -4 | 3 | -20 | -3
C[n+]1c(/C=C/c2ccc(O)cc2)ccc2ccccc21 | -30 | -8 | 6 | -4 | -28 | -60
COC(=O)c1cc(=O)nc2sc(-c3ccc(F)cc3)nn12 | 3 | 7 | 1 | -6 | -22 | ·
Cn1c(NN=C2CCCc3ccccc32)nc2c1c(=O)n(Cc1ccc(F)cc1)c(=O)n2C | · | · | · | -11 | · | ·
CCN1C(=O)/C(=C\N(C)C)c2ccccc21 | 8 | -2 | 32* | 14 | -14 | 5
COCc1cc(C)n(CC(=O)N/N=C/c2ccc(-c3ccc(Cl)c(C(=O)O)c3)o2)c(=O)c1C#N | 0 | 5 | 69* | · | -12 | -10
Cc1sc2nc(C)n(/N=C/c3ccc(O)cc3)c(=O)c2c1C | -3 | -3 | 40* | · | -7 | 0
COc1cccc2c1C(=O)c1c(O)c3c(c(O)c1C2=O)C[C@@](O)(C(=O)CO)C[C@@H]3OC1CC(N)C(O)C(C)O1 (stereo partly drawn) | -41 | -2 | 3 | · | 41 | -30
COc1ccc(NC(=O)C(Cl)=C(Cl)Cl)cn1 | 4 | -5 | -10 | 3 | -2 | 6
O=C(CCc1ccccc1)c1ccc2c(c1)OCCCO2 | 19 | -1 | -8 | 16 | -79 | -5
CCCCCCCCN1[C@@H](CC(C)=O)c2cc(C(F)(F)F)ccc2S1(=O)=O | 66* | 1 | 3 | 3 | -8 | 4
Cc1nc2ccccn2c1C(=O)NC1CCCC1 | 1 | 6 | 1 | 2 | -4 | 7
CCOc1ccc2[nH]c(=O)c(CN(Cc3nnnn3Cc3ccco3)C3CCCCC3)cc2c1 | 5 | 16 | -2 | · | -21 | 2
Cc1ccc(-c2cc(-c3ccco3)c(C#N)c(=O)[nH]2)cc1 | 0 | 124* | 26 | 11 | -2 | -9
COc1ccc(NC(=O)C2Cc3c(-c4ccc(NC(C)=O)cc4)ccnc3O2)cc1OC (stereo not drawn) | 2 | 4 | 3 | · | · | 0
SMILES | Y pestis TopoI | Mtb FBA inh | GDH-TPI counter | Mtb hypoxia rep | PrP 5UTR inh | PrPC TRFRET
Cc1c(NC(=O)C(C)NCC2CCCO2)c(=O)n(-c2ccccc2)n1C (stereo not drawn) | -3 | + | 7 | · | -17 | 0
CCOC(=O)Nc1ccc2c(C)cc(=O)oc2c1 | 4 | 199* | 29 | 3 | -87 | 8
CCS(=O)(=O)Nc1cccc(C2=NN(C(C)=O)C(c3cccs3)C2)c1 (stereo not drawn) | 3 | 5 | -1 | 0 | -33 | 6
O=C1NCC(Cc2ccccc2)N(CC2CCCCC2)C1=O (stereo not drawn) | · | · | · | 7 | · | ·
O=C(O)c1ccc(N/N=C/c2ccc(-c3cccc(Cl)c3)o2)cc1 | -14 | 19 | 46* | · | -136 | 16
Cc1c(NC(=S)NN=Cc2ccc(O)cc2)c(=O)n(-c2ccccc2)n1C | · | · | · | 11 | · | ·
